Source: PubChem BioAssay (several laboratories)
Beta apoptosis: beta cell apoptosis inhibition | INS-1E cytokine-induced death, ATP luminescence, 48 h; percent of positive-control rescue, neutral wells zero | actives 0.8% (n = 300,000) | AID 435005 | protection from apoptosis, % (test concentration not listed);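 active = Every replicate reaches about 75%, or at least half do and their mean reaches it too, limit read from the data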;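 note: 0% = cytokine-treated negative control wells and 100% = positive control rescue; higher means more ATP so stronger rescue from cytokine killing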
SKKanGAS inh: inhibitors of SKKanGAS S. pyogenes growth in kanamycin (SK-promoter or general growth effect); BacTiter-Glo, 6 h; inhibition, % at 7.5 µM; actives 1.3% (n = 300,000); AID 1662;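 active = mean replicate score, as percent of positive control median, at least 50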;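 note: strain carries kanamycin resistance gene driven by streptokinase promoter and grows in 40 µg/ml kanamycin; loss of luminescence reflects streptokinase promoter inhibition or plain growth inhibition; 0% = median of DMSO wells and 100% = positive control at its reference dose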
Mdm2-MdmX inh: disrupts the human Mdm2-MdmX interaction; O15151+Q00987; SaOS-2 split-luciferase Mdm2/MdmX complementation, luminescence; inhibition, % at 8 µM; actives 3% (n = 330,000); AID 485346;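 active = inhibition of at least 50% at 8 µM in the primary screen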
Target sequence (O15151 whole entry, looked up): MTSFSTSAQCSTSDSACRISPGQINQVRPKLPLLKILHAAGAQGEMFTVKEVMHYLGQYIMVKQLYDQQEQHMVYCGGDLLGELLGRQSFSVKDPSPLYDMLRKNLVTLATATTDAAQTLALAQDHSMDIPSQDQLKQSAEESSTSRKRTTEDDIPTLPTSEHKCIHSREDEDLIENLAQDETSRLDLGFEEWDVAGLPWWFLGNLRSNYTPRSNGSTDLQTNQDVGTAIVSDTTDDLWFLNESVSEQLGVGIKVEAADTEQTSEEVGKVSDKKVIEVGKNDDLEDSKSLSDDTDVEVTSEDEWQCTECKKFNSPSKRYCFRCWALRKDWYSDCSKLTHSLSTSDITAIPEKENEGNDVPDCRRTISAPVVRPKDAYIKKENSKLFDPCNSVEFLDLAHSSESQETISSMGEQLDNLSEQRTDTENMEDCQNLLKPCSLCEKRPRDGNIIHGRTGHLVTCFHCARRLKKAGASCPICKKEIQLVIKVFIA
Target sequence (Q00987 whole entry, looked up): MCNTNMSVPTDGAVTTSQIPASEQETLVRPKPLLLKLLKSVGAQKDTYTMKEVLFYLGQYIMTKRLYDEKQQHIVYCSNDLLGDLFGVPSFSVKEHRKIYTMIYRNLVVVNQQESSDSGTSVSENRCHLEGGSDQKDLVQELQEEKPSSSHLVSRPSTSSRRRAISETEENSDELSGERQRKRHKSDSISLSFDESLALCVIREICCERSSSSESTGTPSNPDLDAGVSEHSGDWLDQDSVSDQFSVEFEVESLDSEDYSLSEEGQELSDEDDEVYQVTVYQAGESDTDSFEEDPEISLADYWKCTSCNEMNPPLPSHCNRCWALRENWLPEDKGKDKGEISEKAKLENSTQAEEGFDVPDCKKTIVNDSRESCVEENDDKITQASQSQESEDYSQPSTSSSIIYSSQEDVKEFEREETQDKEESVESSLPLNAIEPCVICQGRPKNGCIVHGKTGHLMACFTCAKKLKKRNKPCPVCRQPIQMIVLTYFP
CSC inhib: cancer stem cell inhibition; cancer stem cell-like cells viability, luminescence; inhibition, % at 7.5 µM; actives 1.1% (n = 300,000); AID 2717; in the data active = inhibition above about 75%; tested in HMLE shEcad cells
MPTP block: permeability transition pore inhibition. actives 1.4% (n = 360,000). inhibition, % at 10 µM. isolated mouse mitochondria, Ca2+ swelling absorbance, 30 min;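 active = inhibition of 50% or more, scaled per plate between neutral and stimulator controls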;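 note: 0% = DMSO wells given calcium and 100% = 1 mM EGTA wells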
NR3A LBD binder: NR3A (human) ligand-binding domain modulation. Tm shift relative to glycine control, % at 25 µM. NR3A LBD differential scanning fluorimetry, Tm shift; 0% = protein alone, 100% = glycine-bound protein. AID 1259313. actives 2.5% (n = 340,000);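 active = melting temperature shift of at least 10% of the positive control shift, at one fixed dose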
MPTP counter: Rhodamine 123 counter-screen of mitochondrial pore hits. shares compounds with MPTP block. isolated mitochondria, membrane potential, Rhodamine 123 fluorescence. inhibition, % at 10 µM. actives 78% (n = 5,000). AID 624504; in the data active = inhibition above about 22%;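 note: 0% = DMSO vehicle and 100% = positive control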
MPTP swell DR: MPTP inhibition, dose response swelling confirmation; shares compounds with MPTP block; isolated mitochondria swelling, absorbance; IC50, µM; actives 58% (n = 780); in the data active = IC50 below about 20 µM
MPTP cs DR: active in counter-screen for permeability transition pore inhibitors. shares compounds with MPTP block. isolated mitochondria counterscreen, fluorescence read-out. IC50, µM. AID 651564. actives 49% (n = 780); in the data active = IC50 below about 80 µM
* marks the source's active call; other numbers are inactive results; i = inactive; . = not tested or not shown; + = active, no number. A selection: hits, their analogues and other compounds. The true share with any hit is near 6.9%.

SMILES	Beta apoptosis	SKKanGAS inh	Mdm2-MdmX inh	CSC inhib	MPTP block	NR3A LBD binder	MPTP counter	others
COc1ccc(Nc2cc3n(c(=O)n2)CCc2cc(OC)c(OC)cc2-3)cc1	19	0	24	16	1	0	.
OC(COc1cccc2ccccc12)CN1CCCC1 (centres undefined)	-2	-4	29	.	-1	-1	.
CN(C)S(=O)(=O)c1cccc(NC(=S)Nc2ccc(Cl)cc2Cl)c1	2	-17	4	-6	90*	2	93*
CCOC(=O)C1C(=O)CC(=O)C(C(=O)OCC)C1c1ccc(O)cc1 (centres undefined)	.	.	.	.	0	.	.
Cc1cccc(NC(=S)NCCSc2ccc(Cl)cc2)c1	0	-4	15	33	98*	14*	85*
COCCn1c(C)cc(C(=O)CSc2nc3ccccc3c(=O)[nH]2)c1C	23	10	-45	-6	64*	2	14	MPTP swell DR=i;MPTP cs DR=45*
Cc1sc(NC(=O)C2=COCCO2)nc1-c1ccc(Cl)cc1	4	5	7	.	-1	-6	.
Cc1cc(Oc2ccccc2)nc(SCC(=O)Nc2ccc(Cl)c(Cl)c2)n1	-7	38	1	27	73*	3	72*
Cc1nnc2c3ccccc3c(Cl)nn12	-4	11	7	2	0	-1	.
COc1ccc(Cl)cc1NC(=S)NCCC(c1ccccc1)c1ccccc1	-2	4	43	45	67*	18*	91*
Cc1ccc(NC(=O)Cc2nn(C)c(=O)c3ccccc23)cc1F	86*	6	20	-10	59*	2	80*
Cc1nn(C)c(Nc2ccc(Br)cc2)c1Br	58	7	27	-12	89*	0	76*
Cn1ncc2c(N3CCC(Cc4ccccc4)CC3)ncnc21	20	9	13	67	13	-4	.
O=C(Nc1ccccc1)Nc1cccc(Cl)c1Cl	14	5	-75	-10	93*	3	97*
CC(Cc1cccs1)NC(=O)Nc1cccc(Cl)c1 (centres undefined)	2	-7	-10	9	87*	-6	86*
O=S(=O)(Nc1ccc2c(c1)OCCO2)c1ccc2oc3ccccc3c2c1	3	28	28	27	68*	-2	81*
O=C(O)c1cc(S(=O)(=O)N2CCN(C(=O)c3ccco3)CC2)c(Cl)cc1Cl	-2	-2	-14	0	0	0	.
COc1ccccc1C(=O)NCCC(=O)N1CCN(C(C)=O)CC1	-4	0	6	-9	0	1	.
Cc1nc2ccccc2n1Cc1ccc(Cl)cc1	71	0	19	-15	94*	1	96*
COc1ccc2c(c1)C1C=CCC1C(c1cc3c(cc1Br)OCO3)N2 (centres undefined)	-5	3	47	60	1	-6	.
O=C1NC(=S)SC1=Cc1ccc(F)cc1	.	.	.	.	82*	-6	85*
CC(C)n1c(N)c(C#N)c2ccc([N+](=O)[O-])cc2c1=O	0	-13	25	5	6	-6	.
COc1ccccc1CCNC(=O)C(=O)NCC1OCCCN1S(=O)(=O)c1ccc(F)cc1C (centres undefined)	11	14	15	-6	-2	0	.
CCOc1cc(/C=N/O)ccc1OCc1ccc([N+](=O)[O-])cc1	2	1	-23	.	-1	-3	.
CN(C)c1ccc(P(=O)(OC2CCCCC2)C(O)c2ccncc2)cc1 (centres undefined)	-6	0	3	-9	3	1	.
SMILES	Beta apoptosis	SKKanGAS inh	Mdm2-MdmX inh	CSC inhib	MPTP block	NR3A LBD binder	MPTP counter	others
COc1ccc(Cc2n[nH]c(=S)n2NC(=O)Nc2ccc(Cl)c(Cl)c2)cc1	10	65*	-13	40	92*	15*	90*
Cc1cccc(C)c1OCCCCc1c(C)n[nH]c1C	-2	-8	-13	-12	-3	-1	.
COc1ccc(CCC(=O)Nc2ccc(Cl)c(S(=O)(=O)N3CCCC3)c2)cc1	-1	1	27	11	96*	0	85*
N#C/C(=N\Nc1ccc(S(=O)(=O)N2CCCCCC2)cc1)C(N)=S	.	114*	38	36	96*	7	91*
CC(=O)Nc1c(C(=O)NCc2ccccc2)nnn1Cc1ccccc1	5	-4	6	.	2	-3	.
[O-][n+]1c2c(c3c4non(O)c4ccc31)CCCC2	.	1	13	.	96*	-3	83*
COc1ccc(NC(=O)Nc2cccc([N+](=O)[O-])c2)cc1Cl	59	1	46	41	94*	32*	80*
COC(=O)c1ccc(NC(=S)NCCc2ccccc2C)cc1	-7	4	11	-8	100*	29*	83*
CN1CCN(Cc2cc(Cl)c3cccnc3c2OC(=O)c2cccs2)CC1	50	0	29	17	-4	-1	.
Cc1cc(C)c(C#N)c(SCCS(=O)(=O)c2ccc(C(C)(C)C)cc2)n1	44	0	5	9	61*	2	20*
CCc1nc2c(cnn2-c2ccc(F)cc2)c(=O)n1-c1ccc(N2CCC(C)CC2)cc1	28	20	47	56	76*	0	2	MPTP swell DR=7.3*;MPTP cs DR=21*
N#C/C(=C\c1ccc(O)c(O)c1)S(=O)(=O)c1ccccc1	0	15	-7	8	90*	3	70*
CCC(=O)N1CCN(c2ccccc2NC(=S)NC(=O)c2cccc([N+](=O)[O-])c2)CC1	5	3	-3	-12	2	-4	.
FC(F)(F)c1nc(N2CCCC2)ncc1-c1nnnn1-c1ccccc1	21	1	8	.	73*	0	65*
Cc1cc(C(=O)COc2ccccc2C(N)=O)c(C)n1CC1CCCO1 (centres undefined)	.	-1	-10	.	93*	2	80*
O=C(CSc1nc(-c2cccs2)cc(C(F)(F)F)n1)Nc1cc(OCC(F)(F)C(F)F)cc([N+](=O)[O-])c1	21	2	7	-13	93*	10*	80*
Cc1ccc(S(=O)(=O)N2CCC(C(=O)Nc3nnc(C4CCCC4)s3)CC2)cc1	-4	0	18	-16	2	5	.
COC(=O)CSc1nc2nc(-c3cccs3)cc(C(F)(F)F)c2c(=O)[nH]1	-4	2	9	-19	0	-1	.
O=C1/C(=C/c2ccc(O)c(O)c2)SC(=S)N1Nc1ccccc1	.	9	.	.	101*	16*	56*
